Here are results for 40 compounds from PubChem BioAssay (Tox21).

Molecules are shown by their SMILES. Records with an inconclusive call do not appear. Entries that show only a call come without a potency. Active and inactive are the calls of the source. Calls come from the whole dose curve; as a rule, active = well fitted curve in the direction sought with a large enough effect in the repeat runs; inconclusive = weak or mixed curves; inactive = no such curve, though single readings can be large; an effect the other way counts as inactive or inconclusive.
Potency is the fitted concentration of half-maximal effect.

The nature of one test: qHTS assay to identify small molecule antagonists of the estrogen related receptor (ERR) signaling pathway (AID 1224819; note: nearly all actives have a fitted effect of over 50% in size). As to conditions: ERR reporter cell line, luciferase inhibition; series mostly up to 46.1 µM. Put shortly:
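Compounds dissolved in DMSO were pin-transferred onto ERR cells that had been plated 6 h earlier, and cells were then incubated 18 h at 37 C; signal was luciferase luminescence via One-Glo.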
In general terms: Quantitative high-throughput screening tests each substance at several concentrations.
With `Cc1cccc(-c2[nH]c(C(C)(C)C)nc2-c2ccc3nccnc3c2)n1`, the Potency was 10.2 µM (active).
For the compound `OCC1O[C@H]([S-])C(O)[C@@H](O)[C@@H]1O.[Au+]` (stereo not given in full), the Potency was 22 µM (active).
As to `NOCC(=O)O`, the Potency result is “inactive”.
As to `CCN(CC)CCOc1ccc(Nc2ncc3cc(-c4c(Cl)cccc4Cl)c(=O)n(C)c3n2)cc1`, the Potency was 9.08 µM (active).
`CN(C)C(=O)/N=N/C(=O)N(C)C`: the Potency result is “inactive”.
Consider `N#C/C(=C\c1ccc(O)c(O)c1)C(=O)NCCc1ccccc1`, for which the Potency entry was “inactive”.
Same read-out and setting: for `CC[C@@H]1Cc2cc(O)ccc2C2=C1c1ccc(O)cc1C[C@H]2CC` the value was 14.4 µM (active).
As for `COc1ccc2c(c1)c(CC(=O)O)c(C)n2C(=O)c1ccccc1`, the Potency entry was “inactive”.
Still for that read-out and setting: then `COCCOc1cc2nc[nH]c(=O)c2cc1OCCOC`, with “inactive”.
For the compound `N=c1c[n+](N2CCOCC2)[n-]o1`, the Potency result was “inactive”.
On to `O=C1NC(=O)c2cc(Nc3ccccc3)c(Nc3ccccc3)cc21`, for which the Potency was 10.2 µM (active).
Regarding `Cn1c(=O)c2c(nc(/C=C/c3cccc(Cl)c3)n2C)n(C)c1=O`, the Potency result was “inactive”.
`C[C@@H](NCCc1ccc(O)cc1)[C@@H](O)c1ccc(O)cc1`: the Potency entry was “inactive”.
`O=C1/C(=C/c2ccsc2)CC/C1=C\c1cccs1`: the Potency result is “inactive”.
The same measure, in the same setting: for `CC[C@@H](C)[C@H]1O[C@]2(CC[C@@H]1C)C[C@@H]1C[C@@H](C/C=C(\C)[C@@H](O[C@H]3C[C@H](OC)[C@@H](O[C@H]4C[C@H](OC)[C@@H](O)[C@H](C)O4)[C@H](C)O3)[C@@H](C)/C=C/C=C3\CO[C@@H]4[C@H](O)C(C)=C[C@@H](C(=O)O1)[C@]34O)O2` the value was 12.3 µM (active).
As to `Nc1ncnc2c1c(-c1ccc(Oc3ccccc3)cc1)cn2C1CCCC1`, the Potency was 11.9 µM (active).
Regarding `CCCCC[C@H](CC(=O)NO)C(=O)N[C@H](C(=O)N1CCC[C@H]1CO)C(C)C`, the Potency was 5.11 µM (active).
With `N[C@H](CO)C(=O)O`, the Potency entry is “inactive”.
Regarding `C[N+](C)(C)CC=O`, the Potency entry is “inactive”.
On to `CC(=O)N[C@H](C(=O)O)C(C)(C)SN=O`, for which the Potency result was “inactive”.
For the compound `O=C1OC(=O)C2C3CCC(O3)C12` (stereo not given), the Potency result is “inactive”.
For the compound `O=c1cc(-c2ccccc2)oc2c(O)c(O)ccc12`, the Potency result was “inactive”.

Another test is described as follows: qHTS assay to identify small molecule agonists of the estrogen related receptor (ERR) signaling pathway (AID 1224820). As to conditions: ERR reporter cell line, luciferase agonist mode; series mostly up to 46.1 µM. Put shortly:
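Cells: ERR line from NTP, 2,000/well. Pre-incubation 6 h, 37 C/5% CO2. Compound (DMSO) pin transfer, 18 h 37 C. One-Glo, 30 min RT, luminescence.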
With `CC(N)(Cc1ccc(O)cc1)C(=O)O` (stereo not given), the Potency entry is “inactive”.
As to `NC/C=C\C(=O)O`, the Potency entry is “inactive”.
The same measure, in the same setting: then `Fc1ccc(C(OCCCc2cnc[nH]2)c2ccc(F)cc2)cc1`, with “inactive”.
For the compound `COCc1nc2c([nH]1)c(=O)n(C)c(=O)n2CC(C)C`, the Potency result is “inactive”.
Still for that read-out and setting: then `O=C(/C=C/c1ccc(O)c(O)c1)OCCc1ccccc1`, with “inactive”.
Consider `O=C1NC(=O)/C(=C/c2ccc(-c3ccc(F)cc3O)o2)S1`, for which the Potency result was “inactive”.
As for `CCOC(=O)C1=C(O)C(=O)N(Cc2ccccc2)C1`, the Potency result was “inactive”.
As for `C=CCc1cccc(/C=N/NC(=O)CN2CCN(Cc3ccccc3)CC2)c1O`, the Potency result was “inactive”.
In the case of `COC1(C2=NCCN2)COc2ccccc2O1` (stereo not given), the Potency entry is “inactive”.
As for `O=C(OCCN1CCOCC1)C1(c2ccccc2)CCCCC1`, the Potency entry is “inactive”.
The same measure, in the same setting: then `O=C1c2ccccc2C(=O)c2c(NCCc3ccc(O)cc3)ccc(NCCc3ccc(O)cc3)c21`, with “inactive”.
In the case of `Cn1c(=O)c(-c2c(Cl)cccc2Cl)cc2cnc(Nc3ccc(N4CCOCC4)cc3)nc21`, the Potency entry is “inactive”.
In the case of `COc1ccc(/C=C2\COc3ccc(C)cc3C2=O)cc1O`, the Potency was 1.19 µM (active).
On the same count and under the same terms, then `N=c1ccn2c(n1)O[C@H]1C(O)[C@@H](CO)O[C@H]12` (stereo not given in full), with “inactive”; and `CC(=O)N[C@@H](Cc1c[nH]c2ccccc12)C(=O)OCc1cc(C(F)(F)F)cc(C(F)(F)F)c1`, with “inactive”; and `CCNC(=O)[C@H]1O[C@@H](n2cnc3c(N)nc(NCCc4ccc(CCC(=O)O)cc4)nc32)[C@H](O)C1O` (stereo not given in full), with “inactive”.
With `Cc1ccc(S(=O)(=O)/C=C/C#N)cc1`, the Potency was 17.4 µM (active).
Consider `CC1(C)CCC2=C(O1)c1ccccc1C(=O)C2=O`, for which the Potency entry was “inactive”.
With `Cc1cccc(-c2[nH]c(C(C)(C)C)nc2-c2ccc3nccnc3c2)n1`, the Potency result is “inactive”.
On the same count and under the same terms, then `OCC1O[C@H]([S-])C(O)[C@@H](O)[C@@H]1O.[Au+]` (stereo not given in full), with “inactive”; and `NOCC(=O)O`, with “inactive”.
On to `CCN(CC)CCOc1ccc(Nc2ncc3cc(-c4c(Cl)cccc4Cl)c(=O)n(C)c3n2)cc1`, for which the Potency result is “inactive”.
For `CN(C)C(=O)/N=N/C(=O)N(C)C`, the Potency entry was “inactive”.
Same read-out and setting: then `N#C/C(=C\c1ccc(O)c(O)c1)C(=O)NCCc1ccccc1`, with “inactive”.
As for `CC[C@@H]1Cc2cc(O)ccc2C2=C1c1ccc(O)cc1C[C@H]2CC`, the Potency entry is “inactive”.
`COc1ccc2c(c1)c(CC(=O)O)c(C)n2C(=O)c1ccccc1`: the Potency entry is “inactive”.
As to `COCCOc1cc2nc[nH]c(=O)c2cc1OCCOC`, the Potency entry is “inactive”.
In the case of `N=c1c[n+](N2CCOCC2)[n-]o1`, the Potency result is “inactive”.
